Assay outcomes: PubChem BioAssay, National Center for Advancing Translational Sciences (NCATS)
A selection: hits, their analogues and other compounds. The true share with any hit is near 19%.
HT1080-NT tox: qHTS for induction of synthetic lethality in tumor cells producing 2HG: qHTS for the HT-1080-NT fibrosarcoma cell line; 360,000 compounds, 1.6% hits; HT-1080-NT fibrosarcoma viability, CellTiter-Glo ATP luminescence, 48 h; Potency, µM (titrated, usually from 46.1 µM), without a hit: at the highest dose activity, negative = less viability, actives largely listed as cytotoxic;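 also: NT is the 2HG producing partner of a matched IDH1 knockdown line; potency is read from the fitted curve at half-maximal effect; 0% = DMSO-treated cells and -100% = media-only wells without cells; nearly all actives have a fitted effect of over 55% in size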
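750 cells/well, RPMI + 5% FBS; 2 h settle, compound pin-transfer, 48 h at 37 degrees C. CellTiter-Glo 10 min RT, luminescence. Normalized to DMSO and media-only wells.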
TDP1 cell CPT: qHTS for Inhibitors of human tyrosyl-DNA phosphodiesterase 1 (TDP1): qHTS in cells in presence of CPT; chicken DT40 Tdp1-/-;hTDP1 cells + 20 nM CPT, ATP luminescence, 48 h; Potency, µM (series often up to 46.2 µM), without a hit: top-dose activity change, negative = growth inhibition, most hits filed as inhibitors; 420,000 compounds, 12% hits; AID 686979, 2013; also: potency is read from the fitted curve at half-maximal effect; nearly all actives have a fitted effect of over 55% in size
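Cell growth measured by CellTiter-Glo luminescence after a minimum 48 h, 37 C compound exposure with 20 nM CPT in Tdp1-knockout DT40 cells stably expressing hTDP1, seeded 400/well; qHTS titration format.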
HT1080 IDH1KD tx: qHTS for induction of synthetic lethality in tumor cells producing 2HG: qHTS for the HT-1080-IDH1KD cell line; 360,000 compounds, 2% hits; Potency, µM (top dose mostly 46.1 µM), for inactives: top-dose activity, negative = toxicity, most hits filed as cytotoxic; HT-1080 IDH1 knockdown viability, ATP luminescence, 48 h;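 also: potency is read from the fitted curve at half-maximal effect; 0% = DMSO wells and -100% = cell-free medium wells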
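CellTiter-Glo luminescence after 48 h compound exposure at 37 degrees C of IDH1-knockdown HT-1080 cells in 5% FBS RPMI. %Activity scaled between DMSO wells and cell-free media wells, with curves fitted and assigned curve classes.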
IL1B secr inh: qHTS for Inhibitors of Inflammasome Signaling: IL-1-beta AlphaLISA Primary Screen; THP-1 LPS/ATP IL-1B secretion, AlphaLISA, 16 h; hits give low values; activity change, % at 57.5 µM; 360,000 compounds, 4.7% hits; AID 743279, 2014; in the data active = activity change below about -50%; inconclusive = mostly about -30% to -49%
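THP-1 cells pretreated 1 hr with compounds (up to 57.5 uM final), then stimulated with LPS (250 ng/mL final) plus ATP (1.25 mM final); secreted IL-1B measured by AlphaLISA after 16 hr, decreased signal indicating inhibition.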
TDP1 cell noCPT: qHTS for Inhibitors of human tyrosyl-DNA phosphodiesterase 1 (TDP1): qHTS in cells in absence of CPT | DT40 Tdp1-/- hTDP1 cells, no CPT, ATP luminescence, 48 h | Potency, µM (series often up to 46.2 µM), inactives show top-dose activity change, negative = growth inhibition, most hits filed as inhibitors | 420,000 compounds, 15% hits | AID 686978, 2013; also: potency is read from the fitted curve at half-maximal effect; nearly all actives have a fitted effect of over 55% in size
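No-CPT arm: Tdp1-/-;hTDP1 DT40 cells (400/well) plus compounds, incubated ≥48 hr at 37 °C. Readout CellTiter-Glo luminescence.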
Starred values were filed as active, the others as inactive; ? = inconclusive; · = no result given. Unless noted, calls follow the shape of the dose curve; as a rule, active = well fitted curve in the direction sought with a large enough effect; inconclusive = small, poorly fitted or top-dose-only effect, or another doubt; inactive = no such curve, though single readings can be large; an effect the other way counts as inactive or inconclusive. Unless noted, % is scaled to controls: 0 for no effect and ±100 for the full control effect.

SMILES	HT1080-NT tox	TDP1 cell CPT	HT1080 IDH1KD tx	IL1B secr inh	TDP1 cell noCPT
CCN(C(=O)Cn1cnc2onc(-c3ccc(F)cc3)c2c1=O)c1cc(C)ccc1C	·	13µM*	·	·	21µM*
CC1(C(=O)NCCC#N)CCN1C(=O)Cc1ccc(-c2ccccc2)cc1 (configuration not stated)	4%	?	-12%	21	?
CCOC(=O)Cc1cc(-c2ccccc2)nc2ccc3ccccc3c12	3%	?	-2%	28	13µM*
Cc1noc(C)c1C(=O)OCC(=O)c1c[nH]c2ccccc12	0%	13%	1%	4	-26%
CCC(=O)N1c2ccccc2C(N(C(=O)CC)c2ccccc2)CC1C (configuration not stated)	6%	?	7%	110	9.2µM*
CCCc1[nH]n(-c2ccc([N+](=O)[O-])cc2)c(=O)c1C=NCCCn1ccnc1	-15%	-14%	-4%	-23	-70%
COc1ccc(CNC(=O)Cc2ccc(NC(=O)N3CCCCc4ccccc43)cc2)cc1	·	?	·	·	23µM*
CCCN(CC(=O)Nc1ccccc1C)C(=O)C1CCN(S(=O)(=O)c2ccc(C)c(C)c2)CC1	-16%	?	-9%	?	?
COc1cc(C2Oc3ccccc3C=C2[N+](=O)[O-])cc(OC)c1OC (configuration not stated)	5.8µM*	3.3µM*	5.8µM*	-104*	2.6µM*
COc1ccc(S(=O)(=O)N2CCCCC2)cc1NC(=O)C1CC(=O)N(Cc2ccco2)C1 (configuration not stated)	2%	0%	-2%	-1	1%
CCCn1nnc(NC(=S)NC(=O)c2ccc(-c3ccc(Br)cc3)o2)n1	-2%	?	0%	17	?
COc1ccc(-c2nc3ccccc3o2)cc1NC(=O)c1cc(Br)ccc1OC	·	13%	·	·	9%
Cc1ccc(NC(=O)c2ccc3c(c2)NC(=O)c2ccccc2S3)cc1	·	3.7µM*	·	·	2.6µM*
CCOC(=O)c1c(C)[nH]c(C)c1C(=O)CSc1nc2ccccc2c(=O)n1-c1ccc(CC)cc1	-19%	12µM*	-19%	0	6.5µM*
CCOC(=O)c1cc(-c2ccccc2)n(CCC(=O)N2CCN(c3ccccc3OC)CC2)c1C	-11%	12µM*	-17%	?	8.2µM*
O=[N+]([O-])c1ccc(N2CCN(Cc3ccccc3)CC2)c2c1no[n+]2[O-]	23µM*	0.16µM*	15µM*	-87*	0.26µM*
CS(=O)(=O)N1CCC[C@@]2(CCN(Cc3nccs3)C2)C1	·	10%	·	·	-6%
Cc1cnc(C=NNC(N)=S)c2cccc(N)c12	-18%	3.3µM*	?	62	3.7µM*
Cc1ccc(S(=O)(=O)Nc2ccccc2NS(=O)(=O)c2ccc(C)cc2)cc1	-30%	-10%	-21%	28	-12%
Cc1cc(=O)n2[nH]c(-c3ccsc3-n3c(C)ccc3C)cc2n1	0%	?	3%	-4	?
N#CC[n+]1cc(-c2ccc(Cl)cc2)n2c1CCC2	2%	-5%	4%	17	0%
CN1CCN(c2ccc(S(=O)(=O)N3CCCCC3)cc2NC(=O)Cc2c(F)cccc2Cl)CC1	-5%	?	-20%	-17	?
COC(CNC(=O)c1ccc(N2CCc3ccccc32)c([N+](=O)[O-])c1)OC	6%	?	3%	-15	?
Cc1cccc(N2CCN(S(=O)(=O)c3ccc4oc(=O)c5ncn(C)c5c4c3)CC2)c1C	·	?	·	·	16µM*
CC[C@@]1(C(=O)OC)N[C@H](CN(C)S(=O)(=O)c2ccc(C(C)(C)C)cc2)[C@@H]2C(=O)N(C)C(=O)[C@@H]21	7%	-28%	8%	10	?
SMILES	HT1080-NT tox	TDP1 cell CPT	HT1080 IDH1KD tx	IL1B secr inh	TDP1 cell noCPT
Cc1cc(OCC(=O)N2CCC(C(=O)O)CC2)c2c(C)cc(=O)oc2c1	-1%	7%	-3%	7	-7%
CC(C)(C)c1cc(N)on1	10%	3%	14%	2	5%
Cc1ccc(NC(=O)c2nc(S(C)(=O)=O)ncc2N(Cc2ccccc2)Cc2ccco2)c(C)c1	·	13µM*	·	·	18µM*
CCN1CCCc2cc(CN(CCN3CCOCC3)C(=S)Nc3ccc(C)cc3)ccc21	0%	29µM*	-16%	4	18µM*
Cc1ccc(S(=O)(=O)NC2CC(C)(C)N(O)C(C)(C)C2)cc1	9%	?	1%	19	21µM*
O=C(Oc1ccc(C(=S)N2CCC(O)CC2)cc1)c1ccc(Cl)cc1	12%	24%	29%	6	-6%
C#CCN(C[C@H]1[C@H](OC(=O)NCc2ccc(OC)c(OC)c2)[C@H](OC(=O)NCc2ccc(OC)c(OC)c2)C[C@@H](C(=O)OC)[C@H]1C(=O)OC)S(=O)(=O)c1ccc(C)cc1	-8%	21µM*	-12%	-14	13µM*
CCOc1cccc(C(=O)N(Cc2ccc(F)cc2)Cc2ccco2)c1	·	23µM*	·	·	16µM*
CN(C)c1ccc(/C=C/c2ccc3cc(F)ccc3n2)cc1	·	?	·	·	10µM*
O=C(CN1C(=O)S/C(=C\c2ccccc2)C1=O)NC1CCS(=O)(=O)C1 (configuration not stated)	2%	-2%	-1%	-15	-11%
CC(C)CC(=NNC(=O)c1ccncc1)c1cc(Cl)ccc1O	?	3.7µM*	0.82µM*	64	2.6µM*
COc1ccc(NC(=O)CN2C(=O)C(c3ccccc3)=NC23CCCCCC3)cc1	-3%	?	-2%	-56*	?
COc1ccc(C(=O)NCC(c2cccs2)N2CCc3ccccc32)cc1OC (configuration not stated)	-30%	?	-21%	-12	21µM*
Cc1ccc(NC(=O)C(NC2CCCc3ccccc32)c2ccccc2)c([N+](=O)[O-])c1 (configuration not stated)	-4%	?	-21%	-2	23µM*
CC(=O)N(c1nnc(-c2ccc(C)cc2)s1)C1CCCC1	4%	?	2%	-2	?
CC(C)CN1CN(Cc2ccccc2)CNC1=S	20%	0%	11%	-4	-4%
Cc1cccc(N2CCN(C(=O)Cn3c(C)c4cnn(-c5ccccc5)c(=O)c4c3C)CC2)c1C	·	7.3µM*	·	·	5.8µM*
O=C(c1ccco1)N1CCN(Cc2cn[nH]c2-c2cccc3ccccc23)CC1	6%	?	5%	-16	23µM*
COC(=O)c1c(-c2cccs2)csc1NC(=O)c1cc(OC)cc(OC)c1	·	16µM*	·	·	?
